# According to PubChem BioAssay (NCATS):
# Inconclusive results are not listed. Entries that show only a call come without a potency. Unmarked numbers belong to inactive results. Calls of active or inactive are those of the source. Calls come from the whole dose curve; as a rule, active = well fitted cell-killing curve with a large enough effect; inconclusive = small, poorly fitted or top-dose-only effect, or effect the other way; inactive = no such curve, though single readings can be large or run the other way.
# Assays:
# [1] = Viability qHTS for spleen associated tyrosine kinase inhibitor (SYKi) naive MV4-11 cells (AID 1963823); note: nearly all actives have a fitted effect of over 40% in size
# Method in brief: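 qHTS, SYK inhibitor-naive MV4-11; 500 cells/well; 72 hr compound exposure, 37 C; CellTiter-Glo added, 10 min RT; luminescence read.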
# [2] = Viability qHTS for spleen associated tyrosine kinase inhibitor (SYKi) drug resistant MV4-11 cells (AID 1963824); note: nearly all actives have a fitted effect of over 35% in size
# Method in brief: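 SYK-inhibitor-resistant MV4-11 AML cells were seeded at 500 per well onto compound and cultured 72 hours (37 °C, 5% CO2). CellTiter-Glo was then added, and after 10 min at room temperature, luminescence gave viability.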
# Potency is the fitted concentration of half-maximal effect.
Structure (SMILES),Potency [1],Potency [2],viability (% of control) [1],"viability, % of control [2]"
O=C(/C=C/c1ccc(O)cc1)c1ccc(O)cc1O,18600 nM (active),11800 nM (active),,
C[C@@H]1O[C@@H](O[C@H]2[C@H](O[C@H]3[C@H](O[C@H]4CC[C@@]5(C)C(CC[C@]6(C)C5CC=C5[C@@H]7CC(C)(C)C[C@@H](O)[C@]7(C)CC[C@]56C)[C@@]4(C)CO)O[C@H](C(=O)O)[C@@H](O)[C@@H]3O)O[C@H](C(=O)O)[C@H](O)[C@@H]2O)[C@H](O)[C@H](O)[C@H]1O (stereo partly drawn),,,83.8% [at 9.25 µM],86.7% [at 9.25 µM]
Cc1ccc(NC(=O)c2cccc(C(C)(C)C#N)c2)cc1Nc1ccc2ncn(C)c(=O)c2c1,1180 nM (active),1480 nM (active),,
O=C(OC[C@H]1O[C@@H](Oc2ccccc2CO)[C@H](O)[C@@H](O)[C@@H]1O)c1ccccc1,inactive,inactive,,
Cc1cc(-c2nncc3c(C(C)(C)C)c(OCc4ncnn4C)nn23)no1,inactive,inactive,,
CSc1cc2c(s1)c1cnn(Cc3ccccc3F)c(=O)c1n2C,inactive,inactive,,
CC(C)=CCC[C@@](C)(O)[C@H]1CC[C@]2(C)[C@@H]1[C@H](O)CC1[C@@]3(C)CC[C@H](O[C@@H]4O[C@H](CO)[C@@H](O)[C@H](O)[C@H]4O[C@@H]4O[C@H](CO)[C@@H](O)[C@H](O)[C@H]4O)C(C)(C)[C@@H]3CC[C@]12C (stereo partly drawn),inactive,inactive,,
CC(=O)O[C@@H]1C[C@@H](OC(C)=O)C(C)(C)/C=C/[C@H](C)[C@H](OC(C)=O)[C@@]2(O)C[C@H](C)[C@H](OC(=O)c3ccccc3)[C@@H]2/C=C/1C,968 nM (active),2730 nM (active),,
C[C@@H]1O[C@@H](O[C@H]2[C@H](O)[C@@H](O)[C@H](OC[C@H]3O[C@@H](OC(=O)[C@]45CCC(C)(C)C[C@H]4C4=CCC6[C@@]7(C)C[C@@H](O)[C@H](O)[C@@](C)(CO)C7[C@H](O)C[C@@]6(C)[C@]4(C)CC5)[C@H](O)[C@@H](O)[C@@H]3O)O[C@@H]2CO)[C@H](O)[C@H](O)[C@H]1O (stereo partly drawn),,,86.1% [at 9.25 µM],79.5% [at 9.25 µM]
C1CCN2CC3C[C@@H](CN4CCCC[C@@H]34)[C@H]2C1,inactive,inactive,,
O=C(O)CCc1cc2ccoc2cc1O[C@@H]1O[C@H](CO)[C@@H](O)[C@H](O)[C@H]1O,inactive,inactive,,
CC1(C)CC[C@]2(C(=O)O[C@@H]3O[C@H](CO)[C@@H](O)[C@H](O)[C@H]3O)CC[C@]3(C)C(=CCC4[C@@]5(C)CC[C@H](O[C@@H]6O[C@H](C(=O)O)[C@@H](O)[C@H](O)[C@H]6O)[C@@](C)(CO)C5CC[C@]43C)C2C1 (stereo partly drawn),,,98% [at 9.25 µM],100% [at 9.25 µM]
O=C(O)Cc1cn([C@@H]2O[C@H](CO)[C@@H](O)[C@H](O)[C@H]2O[C@@H]2O[C@H](CO)[C@@H](O)[C@H](O)[C@H]2O)c2ccccc12,inactive,inactive,,
C=C(C(=O)O)C1CC(O)C2(C)CCCC(C)(O)C2C1 (stereo not drawn),inactive,inactive,,
C=CC(=O)N1CCC(C2CCNc3c(C(N)=O)c(-c4ccc(Oc5ccccc5)cc4)nn32)CC1 (stereo not drawn),7420 nM (active),11800 nM (active),,
CC(C)C(C(=O)N(C)C(C)C(N)=O)N(C)C(=O)C1CCCN1C(=O)/C=C/C=C/C(O)C(C)O (stereo not drawn),inactive,inactive,,
O=C(c1cn(Cc2cncn2Cc2ccc(Br)cc2)cc1-c1cccc2ccccc12)N1CCOCC1,820 nM (active),1640 nM (active),,
CC1(C)S[C@@H]2[C@H](NC(=O)[C@H](N)c3ccc(O)cc3)C(=O)N2[C@H]1C(=O)O,inactive,inactive,,
Cc1cc(O)cc(O[C@@H]2O[C@H](CO)[C@@H](O)[C@H](O)[C@H]2O)c1,inactive,inactive,,
